Of roughly 7,900 targets only a part is listed; those with a hit were picked by preference. About 0.6% of all pairs of compound and target were hits. Unmarked numbers belong to inactive results.

Drawing on the supplement of paper PMC10849652, this text covers log2 fold change for 32 targets.

UniProt Q96RR4, sequence (Q96RR4 whole entry, looked up): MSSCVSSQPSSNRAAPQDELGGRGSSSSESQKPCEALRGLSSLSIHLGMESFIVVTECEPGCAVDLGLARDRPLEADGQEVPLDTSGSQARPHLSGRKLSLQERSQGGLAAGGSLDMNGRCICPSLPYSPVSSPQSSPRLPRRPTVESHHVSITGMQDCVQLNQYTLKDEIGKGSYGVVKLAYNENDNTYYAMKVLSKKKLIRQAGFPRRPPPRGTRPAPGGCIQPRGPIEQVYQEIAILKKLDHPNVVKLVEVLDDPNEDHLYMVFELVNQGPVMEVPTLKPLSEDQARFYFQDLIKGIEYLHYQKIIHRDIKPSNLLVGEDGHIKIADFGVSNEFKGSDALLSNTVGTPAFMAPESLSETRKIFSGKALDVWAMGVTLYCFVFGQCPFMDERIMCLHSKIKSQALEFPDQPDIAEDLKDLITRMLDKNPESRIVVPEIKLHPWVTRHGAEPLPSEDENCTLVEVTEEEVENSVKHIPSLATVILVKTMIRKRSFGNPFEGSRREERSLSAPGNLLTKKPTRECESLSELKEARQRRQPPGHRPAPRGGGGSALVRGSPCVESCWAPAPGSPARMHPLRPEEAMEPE
UniProt O95319, sequence (O95319 whole entry, looked up): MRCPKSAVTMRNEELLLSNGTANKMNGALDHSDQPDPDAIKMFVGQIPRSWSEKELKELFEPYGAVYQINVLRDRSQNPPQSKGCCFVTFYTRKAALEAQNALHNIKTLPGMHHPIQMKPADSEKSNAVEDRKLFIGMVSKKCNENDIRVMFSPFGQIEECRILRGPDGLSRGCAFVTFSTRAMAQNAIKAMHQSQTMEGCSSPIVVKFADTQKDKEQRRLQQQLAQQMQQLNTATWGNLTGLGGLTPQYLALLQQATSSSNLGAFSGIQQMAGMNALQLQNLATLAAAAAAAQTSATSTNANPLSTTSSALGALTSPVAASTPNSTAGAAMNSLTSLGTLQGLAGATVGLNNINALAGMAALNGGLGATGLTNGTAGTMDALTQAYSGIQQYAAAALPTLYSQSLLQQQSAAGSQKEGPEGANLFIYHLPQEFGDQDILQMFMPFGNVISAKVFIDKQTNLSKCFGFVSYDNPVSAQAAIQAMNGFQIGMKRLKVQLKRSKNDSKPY
UniProt Q8IWV2, sequence (Q8IWV2 whole entry, looked up): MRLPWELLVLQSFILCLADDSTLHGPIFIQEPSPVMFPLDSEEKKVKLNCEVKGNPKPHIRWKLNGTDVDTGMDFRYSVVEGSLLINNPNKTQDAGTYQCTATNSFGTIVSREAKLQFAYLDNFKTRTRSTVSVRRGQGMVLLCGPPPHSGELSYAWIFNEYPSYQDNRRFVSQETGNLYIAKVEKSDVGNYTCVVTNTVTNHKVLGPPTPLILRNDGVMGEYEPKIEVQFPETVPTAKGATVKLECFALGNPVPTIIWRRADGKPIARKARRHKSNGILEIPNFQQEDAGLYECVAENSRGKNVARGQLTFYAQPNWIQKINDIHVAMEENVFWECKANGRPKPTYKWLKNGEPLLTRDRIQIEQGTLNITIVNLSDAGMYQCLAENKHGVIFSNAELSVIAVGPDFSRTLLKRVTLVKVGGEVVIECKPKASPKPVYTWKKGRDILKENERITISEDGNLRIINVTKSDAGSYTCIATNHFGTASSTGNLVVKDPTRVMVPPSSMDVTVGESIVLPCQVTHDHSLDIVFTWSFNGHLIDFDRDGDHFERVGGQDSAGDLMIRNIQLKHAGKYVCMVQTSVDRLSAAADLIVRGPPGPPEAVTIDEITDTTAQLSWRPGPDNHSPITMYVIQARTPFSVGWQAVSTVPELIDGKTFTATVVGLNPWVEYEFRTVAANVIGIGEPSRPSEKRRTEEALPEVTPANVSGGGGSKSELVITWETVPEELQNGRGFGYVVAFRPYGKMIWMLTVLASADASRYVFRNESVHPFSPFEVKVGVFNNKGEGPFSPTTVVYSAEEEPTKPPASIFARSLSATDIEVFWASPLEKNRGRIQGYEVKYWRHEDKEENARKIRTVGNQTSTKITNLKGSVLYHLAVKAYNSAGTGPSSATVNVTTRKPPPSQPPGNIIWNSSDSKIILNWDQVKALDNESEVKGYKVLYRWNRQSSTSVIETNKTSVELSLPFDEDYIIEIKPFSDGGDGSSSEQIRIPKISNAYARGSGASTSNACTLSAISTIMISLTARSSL
UniProt Q6NZI2, sequence (Q6NZI2 whole entry, looked up): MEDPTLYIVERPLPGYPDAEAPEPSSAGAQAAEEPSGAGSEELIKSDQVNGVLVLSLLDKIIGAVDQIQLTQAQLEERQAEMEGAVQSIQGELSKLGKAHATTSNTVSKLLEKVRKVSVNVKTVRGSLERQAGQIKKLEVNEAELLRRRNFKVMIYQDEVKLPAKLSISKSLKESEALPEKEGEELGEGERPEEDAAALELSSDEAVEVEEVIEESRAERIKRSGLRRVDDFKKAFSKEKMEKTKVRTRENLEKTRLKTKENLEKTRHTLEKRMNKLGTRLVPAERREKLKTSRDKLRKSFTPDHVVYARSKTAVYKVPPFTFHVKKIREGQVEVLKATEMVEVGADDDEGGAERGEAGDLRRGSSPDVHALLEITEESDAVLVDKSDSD
UniProt Q9NXV6, sequence (Q9NXV6 whole entry, looked up): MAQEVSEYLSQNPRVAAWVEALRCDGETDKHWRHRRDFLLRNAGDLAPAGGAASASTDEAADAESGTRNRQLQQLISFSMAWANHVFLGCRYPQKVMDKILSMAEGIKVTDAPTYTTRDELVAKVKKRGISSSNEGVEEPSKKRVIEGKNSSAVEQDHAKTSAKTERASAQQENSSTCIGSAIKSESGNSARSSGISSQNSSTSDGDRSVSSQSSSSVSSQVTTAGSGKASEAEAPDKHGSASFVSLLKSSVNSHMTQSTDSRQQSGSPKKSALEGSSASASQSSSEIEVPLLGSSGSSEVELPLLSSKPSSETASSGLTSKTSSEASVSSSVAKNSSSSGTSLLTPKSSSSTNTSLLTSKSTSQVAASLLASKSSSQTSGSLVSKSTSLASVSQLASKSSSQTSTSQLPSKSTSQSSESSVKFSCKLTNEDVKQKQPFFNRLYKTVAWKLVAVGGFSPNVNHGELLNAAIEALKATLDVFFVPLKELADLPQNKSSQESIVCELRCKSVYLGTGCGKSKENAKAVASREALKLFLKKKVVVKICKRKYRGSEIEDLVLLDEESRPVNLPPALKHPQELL
UniProt Q14677, sequence (Q14677 whole entry, looked up): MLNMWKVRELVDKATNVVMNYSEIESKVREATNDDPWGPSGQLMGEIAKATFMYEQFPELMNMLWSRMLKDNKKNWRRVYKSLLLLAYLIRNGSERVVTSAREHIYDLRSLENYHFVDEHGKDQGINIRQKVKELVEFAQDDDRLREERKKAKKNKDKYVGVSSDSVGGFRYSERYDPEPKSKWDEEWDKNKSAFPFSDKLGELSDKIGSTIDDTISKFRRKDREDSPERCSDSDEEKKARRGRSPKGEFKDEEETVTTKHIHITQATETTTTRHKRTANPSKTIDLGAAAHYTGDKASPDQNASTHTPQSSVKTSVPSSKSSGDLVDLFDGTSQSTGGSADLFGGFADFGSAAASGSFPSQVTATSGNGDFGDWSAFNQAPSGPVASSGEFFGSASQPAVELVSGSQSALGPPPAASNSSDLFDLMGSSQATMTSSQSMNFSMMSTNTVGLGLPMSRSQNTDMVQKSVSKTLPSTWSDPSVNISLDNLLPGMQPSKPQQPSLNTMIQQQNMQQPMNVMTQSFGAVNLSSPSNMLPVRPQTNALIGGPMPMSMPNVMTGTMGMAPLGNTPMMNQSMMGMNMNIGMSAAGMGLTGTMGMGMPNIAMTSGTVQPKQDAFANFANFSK
UniProt P19784, sequence (P19784 whole entry, looked up): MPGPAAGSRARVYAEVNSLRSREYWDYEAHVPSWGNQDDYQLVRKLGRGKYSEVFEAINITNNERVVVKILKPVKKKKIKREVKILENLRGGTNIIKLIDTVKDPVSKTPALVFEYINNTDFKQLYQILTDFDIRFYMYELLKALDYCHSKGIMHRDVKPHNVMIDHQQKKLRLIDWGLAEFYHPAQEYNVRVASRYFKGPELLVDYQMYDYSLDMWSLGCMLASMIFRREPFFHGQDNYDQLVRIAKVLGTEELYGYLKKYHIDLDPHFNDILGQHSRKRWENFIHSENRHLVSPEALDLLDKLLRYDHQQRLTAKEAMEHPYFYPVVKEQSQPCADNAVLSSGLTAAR
UniProt P45973, sequence (P45973 whole entry, looked up): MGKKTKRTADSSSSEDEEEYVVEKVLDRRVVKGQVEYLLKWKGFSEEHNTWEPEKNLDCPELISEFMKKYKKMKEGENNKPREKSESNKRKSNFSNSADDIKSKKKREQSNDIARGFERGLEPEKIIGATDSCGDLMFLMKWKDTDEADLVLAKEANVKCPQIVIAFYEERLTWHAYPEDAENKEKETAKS
UniProt Q99627, sequence (Q99627 whole entry, looked up): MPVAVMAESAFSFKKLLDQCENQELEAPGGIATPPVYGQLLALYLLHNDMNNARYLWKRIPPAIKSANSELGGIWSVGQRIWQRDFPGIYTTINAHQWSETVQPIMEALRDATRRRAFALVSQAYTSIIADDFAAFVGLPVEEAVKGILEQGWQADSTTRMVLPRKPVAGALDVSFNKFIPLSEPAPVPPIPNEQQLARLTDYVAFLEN
UniProt Q13901, sequence (Q13901 whole entry, looked up): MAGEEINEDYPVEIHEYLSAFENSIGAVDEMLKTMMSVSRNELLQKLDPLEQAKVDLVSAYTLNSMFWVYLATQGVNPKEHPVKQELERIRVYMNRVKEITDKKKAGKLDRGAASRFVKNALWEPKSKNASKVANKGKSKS
UniProt P09497, sequence (P09497 whole entry, looked up): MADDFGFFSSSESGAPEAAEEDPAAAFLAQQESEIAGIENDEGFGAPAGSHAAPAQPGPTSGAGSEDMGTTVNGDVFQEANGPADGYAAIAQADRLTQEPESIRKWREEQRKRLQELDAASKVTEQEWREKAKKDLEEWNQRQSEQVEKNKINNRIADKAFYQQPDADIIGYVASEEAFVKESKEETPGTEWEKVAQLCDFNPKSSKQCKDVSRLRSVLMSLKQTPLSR
UniProt Q8NHZ8, sequence (Q8NHZ8 whole entry, looked up): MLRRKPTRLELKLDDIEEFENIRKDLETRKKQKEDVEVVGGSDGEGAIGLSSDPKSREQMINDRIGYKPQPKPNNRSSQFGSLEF

Compound in the test: CCN(CCCOc1ccc2c(Nc3cc(CC(=O)Nc4cccc(F)c4)[nH]n3)ncnc2c1)CCOP(=O)(O)O [barasertib]
Nature of the test: log2 fold change, soluble protein after heating vs DMSO (PISA); higher = thermal stabilisation; K562 cells, 10 uM, 30 min; active = over 0.2 and 3.5 SD of the protein, either way, in both replicates (recomputed). Put shortly:
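For each measurement, 10 μM compound was applied for 30 min to K562 cells at 2×10^6 cells/mL. Aliquots were heated for 3 min across 48°C-58°C, pooled, and extracted in PBS with 0.5% NP-40 at 4°C; the supernatant after 21,000xg for 90 min was soluble protein. This was quantified by TMTpro 16plex LC-MS/MS with channel sums equalised, and thermal stability was reported relative to control samples from duplicates, on a log2 fold-change scale.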
With COPS8 (UniProt Q99627), the log2 fold change is 0.009.
The value for CNOT4 isoform 6 (UniProt O95628) was 0.007; that for CNOT2 (UniProt Q9NZN8) was 0.01.
With CCAR2 isoform 2 (UniProt Q8N163), the log2 fold change was 0.026.
In the case of COX6B1 (UniProt P14854), the log2 fold change is 0.085.
The value for COPS3 (UniProt Q9UNS2) was 0.016.
The same measure for CDAN1 (UniProt Q8IWY9): 0.002; for CRTC2 (UniProt Q53ET0): 0.062; for COASY isoform 2 (UniProt Q13057): 0.029.
On to CDC26 (UniProt Q8NHZ8), for which the log2 fold change was 0.007.
Take CPSF1 (UniProt Q10570): the log2 fold change is -0.024.
As for CSNK2A2 (UniProt P19784), the log2 fold change is 0.003.
Take CLCN3 isoform 2 (UniProt P51790): the log2 fold change was -0.006.
The same measure for CAVIN1 (UniProt Q6NZI2): -0.058; for CBX5 (UniProt P45973): -0.05; for CAMK2G isoform 6 (UniProt Q13555): 0.065.
In the case of CNTN4 (UniProt Q8IWV2), the log2 fold change was 0.055.
The value for CDK13 (UniProt Q14004) was -0.029; that for CDK9 isoform 2 (UniProt P50750) was 0.002; that for CDKN2AIP (UniProt Q9NXV6) was -0.017.
The same measure for C1D (UniProt Q13901): 0.104.
The value for COX5B (UniProt P10606) was 0.034.
Take CLTB (UniProt P09497): the log2 fold change was -0.023.
Take CHD3 isoform 3 (UniProt Q12873): the log2 fold change is 0.046.
The value for CELF2 isoform 3 (UniProt O95319) was 0.001.
The same measure for CSNK1D (UniProt P48730): -0.032; for CASP2 (UniProt P42575): 0.026; for CLINT1 isoform 3 (UniProt Q14677): -0.047.
The same measure for CAMKK2 (UniProt Q96RR4): 0.058.
Turning to CDK11B (UniProt P21127), the log2 fold change was 0.028.
The value for C4orf33 (UniProt Q8N1A6) was 0.03.
The value for CALCOCO2 isoform 4 (UniProt Q13137) was 0.022.
